Our source for the outcome and potentiation values is PubChem BioAssay.

Active and inactive are the calls of the source.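 Rule for the calls: active = primary screen hit whose fluorescence ratio, in both repeats, exceeds the weak agonist control mean by 3 SD; inactive = the rest.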

The test system of this assay is TRPC4 (transient receptor potential cation channel C4 beta), mouse. Put plainly: potentiation of DAMGO EC20 TRPC4 response – cell-based, second round, Fluo-4, HEK293 TRPC4beta/mu-opioid, 1 µM, confirmation (AID 2554). The note with it: DAMGO EC20, Fluo-4 calcium flux, at 1 µM; stronger effect = higher value. Background: Calcium flux is commonly read through the fluorescence of an indicator in the cells.
For the molecule `COC(=O)c1ccccc1NC(=O)c1cnn2cccnc12`, the result was inactive.

Turning to `Cc1cc(Cl)ccc1OC(C)C(=O)Nc1ccccc1N1CCOCC1` (stereo unspecified), the outcome was inactive.

For `CC(C(=O)c1ccc(Br)cc1)[n+]1cccc(NC(=O)c2ccccc2)c1` (stereo unspecified), the result was inactive.

With `Cn1c(SCCOc2ccccc2F)nc2ccccc2c1=O`, the result was inactive.

On to `O=C(CN1CCCN(S(=O)(=O)c2ccc(F)cc2)CC1)Nc1ccccc1Br`, for which the result was inactive.

Regarding `Cc1c(CCOC(=O)c2ccccc2)sc[n+]1CC(=O)c1ccc(Br)cc1`, the outcome was inactive.

Regarding `Cc1c(N2C(=O)/C(=C/c3ccccc3)SC2=S)c(=O)n(-c2ccccc2)n1C`, the outcome was inactive.

Turning to `CCOC(=O)Cc1csc(NC(=O)NC2(C(F)(F)F)Oc3cc(Cl)c(Cl)cc3O2)n1`, the result was inactive.

As for `CCCn1nc(C(=O)NC2CCCc3ccccc32)c2ccccc2c1=O` (stereo unspecified), the outcome was inactive.

In the case of `CCOC(=O)c1c(C)n(-c2ccc(C)cc2)c2ccc(OCC(O)CNCC3CCCO3)cc12` (stereo unspecified), the outcome was inactive.

`O=C(NCCCN1CCN(CCCNC(=O)c2cccc(Cl)c2)CC1)c1cccc(Cl)c1`: the potentiation is 22% (active).

Turning to `COC(=O)[C@@]12CCCCN1[C@H](c1ccc(-c3ccc(C(C)=O)cc3)cc1)[C@@H]1C(=O)N(C)C(=O)[C@@H]12`, the result was inactive.

Consider `Cc1ccc(CNC(=O)CSc2nc(=O)n3ccccc3n2)cc1`, for which the outcome was inactive.

For the molecule `CCCCCCc1cc2cc(-c3nnc(-c4ccccc4O)o3)c(=O)oc2cc1O`, the result was inactive.

On to `CCCCN(C)CCNC(=O)C1CCCN(S(=O)(=O)c2cccc3nsnc23)C1` (stereo unspecified), for which the potentiation is 11% (active).

`Cc1cccc(NC(=O)CNC(=O)CN2C(=O)NC3(CCCCC3C)C2=O)c1C` (stereo unspecified): the outcome was inactive.
